The text below walks through data of PubChem BioAssay (NCI).

About 83,000 compounds went through this panel and 20% of them were active in at least one assay; those are over-represented in the sample as a whole.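 Testing used 96-well plates and a 48-hour single-concentration exposure. Example: -40 means 40% of the starting cells died.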 Unmarked numbers belong to inactive results. The source made the active and inactive calls. How the source made its calls: active means growth percent below 10; inactive means the rest.

Test in all cases: NCI-60 one-dose screen, 48 h (100 = growth as untreated, 0 = no growth, -100 = all killed)
What all share (details): 10 µM unless noted

For assay [1], the system named is NCI-H23 lung.
The subject of assay [2] is NCI-H226 lung.
The test system of assay [3] is NCI-H322M lung.
The subject of assay [4] is HOP-62 NSCLC.
For assay [5], the system named is NCI-H460 lung.
Assay [6] has as its system HOP-92 NSCLC.
In assay [7] the test system is NCI-H522 lung.
Assay [8] concerns A549/ATCC NSCLC.
Assay [9] has as its system 786-0 renal.
Assay [10] relates to COLO 205 colon.
Assay [11] relates to DU-145 prostate.
Assay [12] has as its system K-562 leukemia.
Assay [13] concerns MALME-3M melanoma.
Assay [14] concerns MDA-MB-231 breast.
The test system of assay [15] is RXF 393 renal.
Assay [16] deals with SF-268 CNS.
Assay [17] deals with SF-295 CNS.
Assay [18] concerns SF-539 CNS.
The subject of assay [19] is M14 melanoma.
The subject of assay [20] is UACC-257 melanoma.

As to `O=S(=O)(NCCNc1cc(-c2cn(-c3ccccc3)nc2-c2cccc(O)c2)ccn1)c1ccccc1`, the growth in assay [1] is 57.4%; in assay [2], 67.1%; in assay [3], 82%; in assay [4] it was 77.7%; in [5], 49.1%; in [6], 49.4%. The growth in [7] is 42.3%; in [8], 45.5%; in assay [9], 55.3%; in assay [10], 18.3%; in [11] it was 76.2%; in assay [12] it was 9.58% (active). Also, the growth was 76.4% in assay [13]; 28% in assay [14]; 66.3% in assay [15]; 69.7% in assay [16]; 43.2% in assay [17]; 70% in [18]. Moreover, in [19], the growth is 53.9%.
Take `NCCn1cc(-c2nc(-c3c[nH]c4ncccc34)cs2)c2cc(Br)ccc21`: the growth in [1] is 81.9%; in assay [2], 80.3%; in [3], 80.1%; in [4], 78.1%; in [5], 14.9%; in assay [6] it was 53.6%. In addition, the growth in assay [7] was 100%; in assay [8], 65.3%; in assay [9], 87.3%; in assay [10], -17.1% (active); in assay [11] it was 82.3%; in [12] it was 19.4%. Also, the growth in assay [13] is 95.9%; in assay [14], 56.7%; in [15], 80.5%; in assay [16], 82.8%; in assay [17] it was 102%; in assay [18], 84.2%. The growth in assay [20] was 95.5%; in assay [19], 87.7%.
As to `C=C1C(=O)O[C@H]2[C@H]1CC/C(COC(=O)N[C@H](Cc1c[nH]c3ccccc13)C(=O)OC)=C\CC[C@@]1(C)O[C@@H]21`, the growth in assay [1] was 68.8%; in assay [2], 85.6%; in assay [3], 86.3%; in assay [4], 64.6%; in assay [5] it was 64%; in [6], 3.25% (active). Also, the growth in assay [7] is -71.4% (active); in assay [8], 82.4%; in assay [9], -56.3% (active); in assay [10] it was -36.2% (active); in [11] it was 40.9%; in assay [12], 7.14% (active). The growth was 4.76% (active) in assay [13]; 26.8% in assay [14]; -25.5% (active) in assay [15]; 72.6% in [16]; 91.9% in assay [17]; 11.6% in [18]. Also, the values for the growth in assay [20] and in assay [19] were 63.7% and 44.1%, respectively.
Consider `Cc1cc(N=O)cc(C(C)(C)C)c1O`, for which the growth in assay [1] was 97%; in [2] it was 85.8%; in assay [3], 95.6%; in assay [4], 90%; in assay [5] it was 101%; in [6], 73%. The growth in assay [7] is 90.2%; in assay [8], 73.5%; in [9] it was 103%; in assay [10], 92.3%; in assay [11], 103%; in assay [12] it was 98.2%. Moreover, the growth was 88.4% in assay [13]; 95.1% in [14]; 105% in assay [15]; 100% in assay [16]; 99% in assay [17]; 103% in [18]. In addition, the growth in assay [20] was 75.1%; in assay [19], 92.2%.
As for `COc1ccc(C2=NN(c3nc(-c4ccc(OC)cc4)c(C#N)c(=O)n3C)C(=O)CC2)cc1`, the growth was 99.8% in assay [1]; 86.1% in [2]; 91.9% in assay [3]; 105% in [4]; 103% in [5]; 77.9% in [6]. Moreover, the growth is 94.1% in [7]; 104% in assay [8]; 109% in [9]; 109% in assay [10]; 115% in [11]; 101% in assay [12]. For the same molecule, the growth is 81.6% in [13]; 83.5% in assay [14]; 97.5% in [15]; 100% in [16]; 93.6% in assay [17]; 93.6% in [18]. The growth in assay [19] is 95.4%.
In the case of `COc1ccc(CCN2C(=O)C(C)(C)SC2=S)cc1OC`, the growth is 101% in [1]; 105% in [2]; 103% in assay [3]; 103% in [4]; 105% in assay [5]; 102% in [6]. The growth is 93.8% in assay [7]; 101% in assay [8]; 102% in assay [9]; 111% in assay [10]; 98.8% in assay [11]; 100% in assay [12]. Also, the growth in assay [13] was 96.2%; in assay [14] it was 97.5%; in [15], 109%; in [16], 94.7%; in [17], 96.8%; in [18], 105%. Besides, the growth in [20] is 98.9%; in [19], 98.4%.
In the case of `CCN1CCN(C(=O)[C@]23CCC(C)(C)C[C@@H]2C2=CC[C@@H]4[C@@]5(C)C/C(=C/c6cccnc6)C(=O)C(C)(C)[C@@H]5CC[C@@]4(C)[C@]2(C)CC3)CC1`, the growth in assay [1] is 27.1%; in [2], 32.9%; in assay [3], 62.3%; in assay [4], 44.5%; in [5], 12.1%; in assay [6], 9.8% (active). Also, the growth in assay [7] was 28.4%; in [8], 13.5%; in [9], 50.2%; in [10] it was 25.9%; in assay [11], 50%; in assay [12], 6.69% (active). Besides, the growth is 30.3% in assay [13]; 40.7% in [14]; -7.84% (active) in [15]; 37.6% in assay [16]; 16.7% in [17]; 41.5% in assay [18]. The growth in assay [20] is 3.05% (active); in assay [19] it was 34.4%.
